Test [1] is described as follows: qHTS assay for small molecule agonists of the p53 signaling pathway (AID 651631; calls by dose curve; note: nearly all actives have a fitted effect of over 15% in size; note: potency is the fitted concentration of half-maximal effect). An outline of the steps:
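We treat p53RE-bla HCT-116 cells with compounds for 16 h at 37 °C, add LiveBLAzer B/G FRET substrate for 2 h at room temperature, and measure fluorescence intensity.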

Test [2] can be described thus: qHTS assay for small molecules that induce genotoxicity in human embryonic kidney cells expressing luciferase-tagged ATAD5 (AID 651632). Note: nearly all actives have a fitted effect of over 15% in size. An outline of the steps: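 DMSO vehicle served as the control. HEK293T reporter cells, 16 hr at 37C, then 30 min Amplite at room temperature; ATAD5 induction is measured as luciferase activity.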
For orientation: Quantitative high-throughput screening tests each substance at several concentrations.

Test [3] in a line: qHTS assay for small molecule agonists of the p53 signaling pathway - cell viability (AID 651633; calls by dose curve;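 note: p53RE-bla HCT reporter cells with a stable beta-lactamase p53 reporter; series mostly up to about 83 µM; nearly all actives have a fitted effect of over 30% in size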). An outline of the steps: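 p53RE-bla cells, seeded at 4,000 per well and rested 5 h at 37 C/5% CO2, received compounds in DMSO for 16 h at 37 C. CellTiter-Glo was then added, and luminescence was read after 30 min at room temperature to gauge cytotoxicity.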
Test [4] is described as follows: qHTS assay for small molecules that induce genotoxicity in human embryonic kidney cells expressing luciferase-tagged ATAD5 - cell viability (AID 651634; calls by dose curve; note: nearly all actives have a fitted effect of over 25% in size). An outline of the steps:
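Here HEK293T cells with the ATAD5 luciferase reporter are incubated with test compounds for 15.5 hr, and cytotoxicity is then gauged by measuring protease activity in live cells using fluorescence.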

A short description of test [5]: qHTS assay for small molecule disruptors of the mitochondrial membrane potential - cell viability (AID 720634; calls by dose curve;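 note: human HepG2 liver cancer cells; series mostly up to about 83 µM; nearly all actives have a fitted effect of over 20% in size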). An outline of the steps:
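Viability of HepG2 cells is scored from ATP content by luminescence; cells are exposed to compound for 1 hr at 37 C and 5% CO2, then dosed with m-MPI dye before the CellTiter-Glo reagent.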

Test [6] in a line: qHTS assay to test for compound auto fluorescence at 535 nm (green) in HepG2 cells (AID 720675).
A short description of test [7]: qHTS assay to test for compound auto fluorescence at 460 nm (blue) in HEK293 cells (AID 720678). An outline of the steps:
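Blue read-out at excitation 405 nm and emission 460 nm follows overnight compound exposure of HEK293 cells at 37C in 5% CO2. Activity is given as auto fluorescence equivalency to triamterene.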

Test [8] can be described thus: qHTS assay to test for compound auto fluorescence at 535 nm (green) in HEK293 cells (AID 720680).
Test [9] can be described thus: qHTS assay to test for compound auto fluorescence at 590 nm (red) in HEK293 cell free culture (AID 720683). An outline of the steps: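 Tox21 10K library compounds were pinned into cell-free DMEM with 10% FBS and fluorescence was read at excitation 540 nm. Activity is expressed as Rose Bengal sodium equivalency.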
A short description of test [10]: qHTS assay to test for compound auto fluorescence at 590 nm (red) in HepG2 cell free culture (AID 720684). An outline of the steps: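 Ex 540 / Em 590 nm read of compound in cell-free MEM (10% FBS). Rose Bengal sodium reference.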
Test [11] in a line: qHTS assay to test for compound auto fluorescence at 460 nm (blue) in HepG2 cell free culture (AID 720685). An outline of the steps: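 Cell-free plates of MEM plus 10% FBS received 23 nL compound or DMSO vehicle; blue-channel (405/460 nm) intensity scored against triamterene as reference fluorophore.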
The nature of test [12]: qHTS assay to test for compound auto fluorescence at 535 nm (green) in HepG2 cell free culture (AID 720686).
Test [13] in a line: qHTS assay to test for compound auto fluorescence at 460 nm (blue) in HepG2 cells (AID 720687). An outline of the steps: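 Cells (2,000/well in MEM with 10% FBS) attached overnight at 37 C, then were exposed to compound or DMSO for 1 hr at 37 C, 5% CO2. Fluorescence read at Ex/Em 405/460 nm, expressed as triamterene-equivalent signal.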
The nature of test [14]: qHTS assay to test for compound auto fluorescence at 460 nm (blue) in HEK293 cell free culture (AID 720681). An outline of the steps: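 Test compounds were pinned into cell-free culture medium (DMEM with 10% FBS) and fluorescence was read directly at Ex/Em 405/460 nm. Signals were expressed as fluorescence equivalents of triamterene, with DMSO vehicle as control.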
Test [15] is described as follows: qHTS assay to test for compound auto fluorescence at 535 nm (green) in HEK293 cell free culture (AID 720682). An outline of the steps:
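Green-channel intensity (Ex/Em 485/535 nm) was recorded from compound-treated wells containing only DMEM with 10% FBS. Fluorescein provided the equivalency standard.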

Test [16] in a line: qHTS assay to test for compound auto fluorescence at 590 nm (red) in HepG2 cells (AID 720674). An outline of the steps: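 Compound auto-fluorescence is scored relative to Rose Bengal sodium, measured at 540/590 nm in live HepG2 cultures after 1 hr compound contact (37 C, 5% CO2).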
The target in test [17] is Glucocorticoid receptor (Homo sapiens) (UniProt P04150). As to the kind of experiment: qHTS assay to identify small molecule agonists of the glucocorticoid receptor (GR) signaling pathway (AID 720691; active = well fitted activation curve with a large enough effect in the signal ratio in the repeat runs, not every such curve was filed as active; the % refers to the signal ratio). An outline of the steps: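 Compounds in DMSO, alongside positive controls, were added to GR-bla HeLa reporter cells and incubated 18 h at 37 C; GRE-driven beta-lactamase was detected by fluorescence after 2 h with FRET substrate at room temperature.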

Test [18] shares this target. The test is described as follows: qHTS assay to identify small molecule antagonists of the glucocorticoid receptor (GR) signaling pathway (AID 720692; active = well fitted inhibition curve with a large enough effect in the signal ratio in the repeat runs, not every such curve was filed as active; the % refers to the signal ratio). An outline of the steps:
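In a 1536-well cell format, compounds were added 4 h after seeding GR-bla HeLa cells, together with dexamethasone at 5 nM final; reporter activity was measured by FRET-substrate fluorescence following 18 h at 37 C.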

A short description of test [19]: qHTS assay for small molecule disruptors of the mitochondrial membrane potential (AID 720635). Note: potency is the fitted concentration of half-maximal effect. An outline of the steps: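 HepG2 cells (2,000/well) attached overnight at 37C, then took compound for 1 hr at 37C, 5% CO2. Mito-MPS dye was added for 30 min; fluorescence was read at 490/535 nm (monomers) and 540/590 nm (aggregates).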
Test [20] in a line: qHTS assay to test for compound auto fluorescence at 590 nm (red) in HEK293 cells (AID 720679). An outline of the steps: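 Red channel, Ex/Em 540/590nm; signal expressed as equivalency to Rose Bengal sodium. HEK293, 2,000 cells/well, 10% dialyzed FBS; 23 nL compound pinned after 4-5 hr attachment; overnight 37C/5% CO2 before reading.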

Molecules are shown by their SMILES. Values without a mark were called inactive. Inconclusive results are not listed. Active and inactive are the calls of the source. Unless noted, calls come from the whole dose curve; as a rule, active = well fitted curve in the direction sought with a large enough effect in the repeat runs; inconclusive = weak or mixed curves; inactive = no such curve, though single readings can be large; an effect the other way counts as inactive or inconclusive.
% is set by controls: 0 for no effect and ±100 for the full control effect.

Chain of Glucocorticoid receptor (Homo sapiens) (P04150 whole entry, looked up): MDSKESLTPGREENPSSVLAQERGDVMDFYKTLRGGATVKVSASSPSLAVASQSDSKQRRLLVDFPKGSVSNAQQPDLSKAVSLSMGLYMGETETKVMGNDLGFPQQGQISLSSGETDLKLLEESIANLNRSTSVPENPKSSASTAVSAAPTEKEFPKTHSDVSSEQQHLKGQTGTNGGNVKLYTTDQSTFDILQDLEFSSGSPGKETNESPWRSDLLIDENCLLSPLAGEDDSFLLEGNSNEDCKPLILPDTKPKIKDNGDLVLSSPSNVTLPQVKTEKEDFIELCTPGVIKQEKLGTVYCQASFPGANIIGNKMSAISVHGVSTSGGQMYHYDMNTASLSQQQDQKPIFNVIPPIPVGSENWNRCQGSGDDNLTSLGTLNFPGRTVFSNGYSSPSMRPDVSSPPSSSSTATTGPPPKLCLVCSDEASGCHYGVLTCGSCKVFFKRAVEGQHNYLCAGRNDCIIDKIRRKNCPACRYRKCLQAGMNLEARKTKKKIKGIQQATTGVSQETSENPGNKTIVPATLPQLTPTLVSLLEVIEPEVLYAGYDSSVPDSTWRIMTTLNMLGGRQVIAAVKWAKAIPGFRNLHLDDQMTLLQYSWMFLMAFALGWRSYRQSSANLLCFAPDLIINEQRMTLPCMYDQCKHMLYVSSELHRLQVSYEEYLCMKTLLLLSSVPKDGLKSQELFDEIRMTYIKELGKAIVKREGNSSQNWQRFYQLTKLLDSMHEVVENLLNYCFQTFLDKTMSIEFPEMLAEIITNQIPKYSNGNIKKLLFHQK

With `CCN(C)N=O`, the Potency entry in test [1], in [2], in [3], in [4] and in test [5] was “inactive” in each case. In addition, the compound was classed as inactive in test [6], in test [7], in test [8], in [9], in [10] and in test [11]. Further, the compound was classed as inactive in [12] and in test [13].

As to `CCC(Br)(CC)C(=O)NC(N)=O`, the Potency result in test [1], in test [3], in test [4] and in test [5] was “inactive” each time. Besides, the result in test [6], in test [7], in test [8], in [14], in [15] and in [9] was inactive. Moreover, the outcome in test [10], in test [11], in [12] and in test [13] was inactive.

With `COC(=O)c1cncn1C(C)c1ccccc1` (configuration not stated), the Potency result in test [1], in [2], in test [3], in test [4] and in test [5] was “inactive” in each case. In addition, the result in test [16], in test [6], in test [8], in test [14], in test [9] and in [10] was inactive. The compound was classed as inactive in [11], in test [12] and in test [13].

Consider `CCCCCC[N+](=O)[O-]`, for which the Potency result in [1], in test [3], in test [5] and in [18] was “inactive” in each case. The result in test [16], in [6], in [7], in test [8], in test [15] and in test [9] was inactive. Moreover, the compound was classed as inactive in test [10], in [11], in test [12], in [13] and in test [17].

Take `Cc1ccc(-c2c(Cl)nc(C#N)n2S(=O)(=O)N(C)C)cc1`: the Potency in test [1] is 15.3 µM (active); in test [19], 1.09 µM (active). Besides, the Potency result in test [2] and in [4] was “inactive” in each case. Besides, the compound was called inactive in [6], in [7], in test [20], in test [8], in test [14] and in test [15]. Further, the compound was classed as inactive in test [9], in [10], in test [11], in [12], in [13] and in test [17].

`CO/C=C(/C(=O)OC)c1ccccc1COc1cccc(C(F)(F)F)n1`: in test [1], the Potency is 8.63 µM (active). The Potency entry in test [2], in test [3] and in test [4] was “inactive” throughout. For the same compound, the result in [6], in test [7], in test [20], in test [8], in [14] and in test [9] was inactive. Moreover, the compound was classed as inactive in test [10], in [11], in [12] and in [13].

As for `CCOP(=O)(OCC)Oc1ccc([N+](=O)[O-])cc1`, the Potency entry in [2], in test [3], in test [4], in test [5] and in test [19] was “inactive” each time. Further, the outcome in test [16], in test [6], in test [7], in test [20], in test [8] and in [14] was inactive. Moreover, the call in test [15], in test [9], in test [10], in [11], in test [12] and in test [13] was inactive.

Turning to `Cc1ccccc1C(=O)Nc1cccc(OC(C)C)c1`, the Potency result in test [1], in test [2], in test [3], in [4] and in test [18] was “inactive” in each case. In addition, the Potency in test [19] was 30.6 µM (active). Besides, the call in [16], in test [6], in test [7], in test [20], in [8] and in test [14] was inactive. In addition, the compound was called inactive in test [15], in test [9], in test [10], in [11], in test [12] and in test [13]. For the same compound, the result in test [17] was inactive.

For `c1ccc(CN2CCNCC2)cc1`, the Potency entry in test [1], in test [2], in test [3], in [4], in test [5] and in test [18] was “inactive” each time. Also, the call in [6], in test [7], in [20], in [8], in [14] and in test [15] was inactive. The outcome in test [9], in test [10], in test [11], in test [12], in test [13] and in [17] was inactive.

With `CN(C)c1ccc(N(C)C)cc1`, the Potency result in [1], in test [2], in test [3] and in test [4] was “inactive” throughout. For the same compound, the compound was called inactive in test [16], in test [6], in [20], in test [8], in [15] and in [9]. Further, the call in [10], in test [11], in test [12], in test [13] and in [17] was inactive.

As for `CCOC(=O)CBr`, the Potency result in [1], in test [2], in [3], in [4] and in test [5] was “inactive” each time. Besides, the compound was classed as inactive in test [6], in [7], in test [20], in test [8], in [14] and in test [15]. In addition, the compound was called inactive in test [9], in test [10], in [11], in [12], in [13] and in test [17].

As for `C=CC(=O)OC`, the Potency entry in test [1], in [3], in test [4] and in test [5] was “inactive” throughout. In addition, the result in test [16], in test [6], in test [7], in [20], in [8] and in test [14] was inactive. The result in test [15], in test [9], in test [10], in test [11], in test [12] and in [13] was inactive.

For `CO[C@@H]1[C@H](OC(=O)NC(=O)CCl)CC[C@]2(CO2)[C@H]1[C@@]1(C)O[C@@H]1CC=C(C)C`, the Potency in test [1] was 18.8 µM (active). Further, the Potency result in test [3], in [5] and in test [19] was “inactive” each time. Moreover, the fluorescence, relative to Rose Bengal in test [16] is -0.229% [at 18.6 µM]. In addition, the figures for the fluorescence, % of fluorescein control in test [6] and in [12] were -0.0271% [at 18.6 µM] and -0.0091% [at 18.6 µM], respectively. Moreover, the fluorescence, % of triamterene in test [7] was 0.0741% [at 18.6 µM]. The fluorescence, % of fluorescent control in test [20] is 0.143% [at 18.6 µM]; in test [14], -0.0636% [at 18.6 µM]; in [9] it was -0.369% [at 18.6 µM]; in test [11], -0.133% [at 18.6 µM]; in test [13], 0.154% [at 18.6 µM]. For the same compound, the fluorescence, % of fluorescein in test [8] was -0.127% [at 18.6 µM]. In [15], the activity change was 0.201% [at 18.6 µM]. In addition, in [10], the fluorescence, % of Rose Bengal was -0.153% [at 18.6 µM]. The call in [17] was inactive.

In the case of `S=C=NCc1ccccc1`, in [1], the Potency was 69.3 µM (active). Further, the Potency result in test [3], in [5] and in test [18] was “inactive” in each case. Moreover, the result in [16], in test [6], in [7], in test [20], in test [8] and in test [14] was inactive. The call in [15], in test [9], in test [10], in test [11], in [12] and in [13] was inactive. Besides, the compound was called inactive in test [17].

The values are drawn from PubChem BioAssay (Tox21).
